One experiment deals with PPARg homodimer (NR concentration 180 nM). The experiment in a line: PBM binding z-score (relative to random genomic background probes); higher = stronger binding; sequences stand for … in GC…GCGATTGACAGCGTAGAATGAAGG
The essentials:
(§1)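 Ligand-free nuclear receptor dimers were applied to custom Agilent 4×180K protein-binding microarrays whose double-stranded probes carried direct-repeat seeds, single-nucleotide variants, half-site ablations and random human genomic background sequences in 34-nt variable regions. Incubation lasted 1 h. Binding z-scores were computed against the random background probes from regression-normalized fluorescence.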
For ACAGACAGGTGATGAAGGTAACTCCGGCTATCAT, the PBM binding z-score was -0.227.

As for GCGACTGGGGCAAAGCAGGTGACCATAAGGTTGG, the PBM binding z-score is 0.17.

Sequence GCTATTAGTTGAAAGGGCAAACGAATGATTCTCG returned a PBM binding z-score of 1.19.

In turn, AGAATGAGGTTATTAAGATCAGGCAATTGCGGTC registered a PBM binding z-score of 0.366.

In turn, ATCTCTAGGTAAAAGTTCCGTGAATCCCGAGGAT gave a PBM binding z-score of 0.967.

On to GCTTGCAGATCAAGGTTAAGAAAGACTAAGCTAA, for which the PBM binding z-score is -0.687.

ACTAGCAGGCCAAGGGTCACTCCAGATTAGTCCG: the PBM binding z-score was 1.44.

As to ATCGGAAGGTCGAAGGTGAGTATACCCACCCGAA, the PBM binding z-score turned out to be 1.26.

CCGACTGGGGCAAAGGTTACCATCCTCAGTACGA had a PBM binding z-score of 1.17.

Consider CCTACTGGGCAAAGGTCATTGATCAGTCAAAGCA, for which the PBM binding z-score is 4.15.

ATCTCTAGGTAAAGATAGTACAGTGAATGCAAAT came in with a PBM binding z-score of 1.02.

In the case of CATACAGGGTCAGCTAGGCCAGAGCAGGGACGGC, the PBM binding z-score is 1.29.

ATCTATAGGTAAAAGTTCAGTGAATCCCGAGGAT displayed a PBM binding z-score of 1.04.

On to ATCGAAAGGTCGAGGTGAGTCTAGAGAAAGGGAA, for which the PBM binding z-score was 1.92.

TCTCGTAGATCAATAGAGGTTAAGAAAGTGCGCT gave a PBM binding z-score of 0.0307.

GCGACTGGGGCAAAGCAGGTTTCCATAAGGTTGG yielded a PBM binding z-score of -0.0282.

ACATGTAGGTTATCGGGTCATTCAGTTTGCGCAT returned a PBM binding z-score of 5.01.

For the sequence CCGAGTAGGTTACGGGGCATTCAGGCAACGGTGA, the PBM binding z-score was 0.551.

In the case of GTGCCAAGGTGAATAGGTCGTTGATGAGTAGGCG, the PBM binding z-score amounted to 1.02.

Sequence GATACAGGGCCAAGGCCAGAGTACGCGTATTGAT came in with a PBM binding z-score of -0.373.

Sequence CCTACTGGGCCATCAGGGCATTGATATCAACGTT showed a PBM binding z-score of -0.00622.

For ATCTCTAGGTAACCAAGTTAAGTGAATGCCGAAC, the PBM binding z-score came to 0.347.

In turn, ACTAGCAGGCCATGGGTCACTCAAGATTAGTCCG gave a PBM binding z-score of 0.473.

On to CGTCAAAGTTCAAGGTAACGAAACAGAAAGCAGC, for which the PBM binding z-score was 3.5.

Sequence TTACCAAGGTGAAGGTTGTTGATCCCTCTGTAGA displayed a PBM binding z-score of 0.542.

As to TCTAGTTGGTCACGGAGGTCTCACACGACGGGTA, the PBM binding z-score is 1.03.

As for CGTCCAAGGTCAGCAGGTCAGTGAAAGCGACGTG, the PBM binding z-score amounted to 3.81.

Take CCTGCTATGTCAATGGTCAGCTAAAGCAGCTCGC: the PBM binding z-score was -0.369.

In the case of CCGACTGGGGCAAAGGTTACCATTCTCAGTACGA, the PBM binding z-score came to 3.82.

As to CGTCCAAGGTCAGCGAGGTCAGTGAATGCCGAGT, the PBM binding z-score was 4.66.

In turn, AGTCAAAGTTCACTAGCTAACGTAAGATTCAGCT yielded a PBM binding z-score of 1.85.

With TCAATTAGTTGAAGGGCAACCGACGAGTCCGTTT, the PBM binding z-score was -0.0858.

In the case of TCTCGGAGGACACGAAAGGTTAGAGCTCGACATC, the PBM binding z-score was 0.402.

TGAATGAGGTTATAAGATCAGGGAGCGTTGCAAA returned a PBM binding z-score of 0.0916.

As for TCTGCTAGGTCAACGAAGGTCAGCTAATCTGCTA, the PBM binding z-score amounted to 3.51.

The sequence TCTTGTAGATCAACAGGAGGCTAAGAAAGATCGA gave a PBM binding z-score of -1.21.

As for CTCGAAAGGTCGGGTGAGGTGAGTATACGGATAA, the PBM binding z-score is 1.4.

On to TAGCATAGGTCATTCAGGGGCCAGTATAGAAAGC, for which the PBM binding z-score worked out at 5.69.

ATGCCAAGGTGATCGTGAGGTCGTTGATACTAAC returned a PBM binding z-score of 0.442.

GAATATAGGTAATACAAGGTGAAAGTCCGATTGT gave a PBM binding z-score of 1.32.

A further experiment has as its system PXR:RXRa (NR concentration 270 nM, RXRa partner concentration 90 nM). Described as above. The essentials:
as §1
ACAGACAGGTGATGAAGGTAACTCCGGCTATCAT: the PBM binding z-score amounted to 0.0944.

In turn, GCGACTGGGGCAAAGCAGGTGACCATAAGGTTGG yielded a PBM binding z-score of -0.318.

For the sequence GCTATTAGTTGAAAGGGCAAACGAATGATTCTCG, the PBM binding z-score came to 0.938.

The sequence AGAATGAGGTTATTAAGATCAGGCAATTGCGGTC registered a PBM binding z-score of 1.2.

As for ATCTCTAGGTAAAAGTTCCGTGAATCCCGAGGAT, the PBM binding z-score is -0.0655.

Sequence GCTTGCAGATCAAGGTTAAGAAAGACTAAGCTAA came in with a PBM binding z-score of 0.18.

In the case of ACTAGCAGGCCAAGGGTCACTCCAGATTAGTCCG, the PBM binding z-score stood at 2.68.

ATCGGAAGGTCGAAGGTGAGTATACCCACCCGAA registered a PBM binding z-score of 1.65.

As for CCGACTGGGGCAAAGGTTACCATCCTCAGTACGA, the PBM binding z-score was 2.56.

For the sequence CCTACTGGGCAAAGGTCATTGATCAGTCAAAGCA, the PBM binding z-score is 5.26.

The sequence ATCTCTAGGTAAAGATAGTACAGTGAATGCAAAT showed a PBM binding z-score of 0.0817.

In the case of CATACAGGGTCAGCTAGGCCAGAGCAGGGACGGC, the PBM binding z-score is 2.04.

ATCTATAGGTAAAAGTTCAGTGAATCCCGAGGAT: the PBM binding z-score came out at 2.17.

For ATCGAAAGGTCGAGGTGAGTCTAGAGAAAGGGAA, the PBM binding z-score stood at 3.05.

Take TCTCGTAGATCAATAGAGGTTAAGAAAGTGCGCT: the PBM binding z-score came out at 3.08.

In the case of GCGACTGGGGCAAAGCAGGTTTCCATAAGGTTGG, the PBM binding z-score is -0.473.

On to ACATGTAGGTTATCGGGTCATTCAGTTTGCGCAT, for which the PBM binding z-score worked out at 4.02.

Turning to CCGAGTAGGTTACGGGGCATTCAGGCAACGGTGA, the PBM binding z-score was 0.0878.

Turning to GTGCCAAGGTGAATAGGTCGTTGATGAGTAGGCG, the PBM binding z-score turned out to be 0.425.

Sequence GATACAGGGCCAAGGCCAGAGTACGCGTATTGAT returned a PBM binding z-score of -0.55.

In turn, CCTACTGGGCCATCAGGGCATTGATATCAACGTT came in with a PBM binding z-score of -0.679.

ATCTCTAGGTAACCAAGTTAAGTGAATGCCGAAC came in with a PBM binding z-score of 0.282.

ACTAGCAGGCCATGGGTCACTCAAGATTAGTCCG: the PBM binding z-score worked out at 0.85.

CGTCAAAGTTCAAGGTAACGAAACAGAAAGCAGC gave a PBM binding z-score of 3.94.

TTACCAAGGTGAAGGTTGTTGATCCCTCTGTAGA displayed a PBM binding z-score of 0.665.

Sequence TCTAGTTGGTCACGGAGGTCTCACACGACGGGTA showed a PBM binding z-score of 0.478.

Sequence CGTCCAAGGTCAGCAGGTCAGTGAAAGCGACGTG registered a PBM binding z-score of 3.7.

The sequence CCTGCTATGTCAATGGTCAGCTAAAGCAGCTCGC yielded a PBM binding z-score of -0.209.

CCGACTGGGGCAAAGGTTACCATTCTCAGTACGA registered a PBM binding z-score of 2.41.

CGTCCAAGGTCAGCGAGGTCAGTGAATGCCGAGT registered a PBM binding z-score of 6.03.

In turn, AGTCAAAGTTCACTAGCTAACGTAAGATTCAGCT registered a PBM binding z-score of 3.57.

For TCAATTAGTTGAAGGGCAACCGACGAGTCCGTTT, the PBM binding z-score is 0.533.

TCTCGGAGGACACGAAAGGTTAGAGCTCGACATC displayed a PBM binding z-score of 0.853.

TGAATGAGGTTATAAGATCAGGGAGCGTTGCAAA gave a PBM binding z-score of 0.406.

As for TCTGCTAGGTCAACGAAGGTCAGCTAATCTGCTA, the PBM binding z-score came out at 5.64.

In turn, TCTTGTAGATCAACAGGAGGCTAAGAAAGATCGA gave a PBM binding z-score of -0.24.

CTCGAAAGGTCGGGTGAGGTGAGTATACGGATAA displayed a PBM binding z-score of 3.82.

TAGCATAGGTCATTCAGGGGCCAGTATAGAAAGC returned a PBM binding z-score of 4.14.

ATGCCAAGGTGATCGTGAGGTCGTTGATACTAAC returned a PBM binding z-score of 2.75.

GAATATAGGTAATACAAGGTGAAAGTCCGATTGT registered a PBM binding z-score of 0.776.

For the origin of these results see the supplement of paper PMC6555819.
